# From PubChem BioAssay AID720697 (Broad Institute, 2013)
# Entries with a potency or affinity are not part of this list. Inconclusive results are not listed. Values without a mark were called inactive.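 Rule for the calls: active = signal loss with fitted half-maximal concentration at or below twice the top valid tested dose in every test run; inconclusive = runs disagree, flat 30 to 70% signal loss, or poor fit; inactive = all runs flat, opposite direction, or potency beyond limit.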
# Assay: general mammalian cell viability loss – inhibitor set, cherry-pick, set 2, cytotoxicity control for miR-122 modulator project, dose response (AID 720697);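 note: 0% = median of neutral control wells and -100% = MG132 positive control wells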
# Conditions: HEK293T viability, CellTiter-Glo luminescence, 48 h; series mostly up to 26 µM; activity change, negative = cytotoxicity: at the top concentration
row,SMILES,"activity change, negative = cytotoxicity"
1,CCOC(=O)CSc1nnnn1-c1cccc2ccccc12,20.9%
2,COC(=O)C[C@H]1CC[C@H]2[C@H](COc3ccc(NS(=O)(=O)c4ccc(F)cc4)cc3C(=O)N2C)O1,27.3%
3,CN(C)CCCN(C(=O)CCc1ccccc1)c1nc2ccc(Br)cc2s1,22.8%
4,COc1cccc(COc2cc3ccccc3nc2C)c1,0.355%
5,CC(=O)N1[C@H](CO)[C@@H](c2ccccc2)[C@H]1CN(CC(C)C)C(=O)c1ccccn1,12.4% [at 23.5 µM]
6,COc1ccc(NC(=O)Cn2nnc(C(=O)NCc3ccccc3OC)c2N)cc1Cl,45.7%
7,CO[C@@H]1CN(C)C(=O)c2cc(NC(=O)Nc3cc(Cl)cc(Cl)c3)ccc2OC[C@H](C)NC[C@H]1C,10.9%
8,COCC(=O)N(C[C@H]1[C@H](c2ccccc2)[C@H](CO)N1C(=O)NC(C)C)C(C)C,33.3% [at 23.5 µM]
9,O=C(Nc1ccccc1N1CCN(C(=O)c2ccc(Cl)cc2)CC1)c1cccnc1,85.2%
10,COc1cccc(-c2ccc3c(c2)O[C@H](CN(C)C(=O)C2CCOCC2)[C@H](C)CN([C@H](C)CO)S3(=O)=O)c1,-9.57%
11,CN1C(=O)c2cc(NC(=O)Nc3ccc(Cl)cc3)ccc2OC[C@H]2O[C@H](CC(=O)NCCN3CCCCC3)CC[C@H]21,47.9% [at 23.5 µM]
12,C[C@@H]1CN([C@@H](C)CO)C(=O)Cc2cc(NC(=O)C3CCCCC3)ccc2O[C@H]1CN(C)Cc1ccc(-c2ccccc2)cc1,-20.5% [at 23.5 µM]
13,CC(=O)Nc1ccc2c(c1)C(=O)N(C)[C@@H]1CC[C@H](CC(=O)NCCCN3CCOCC3)O[C@@H]1CO2,-0.596% [at 23.5 µM]
14,Cc1cc(C(=O)Nc2ccc3c(c2)C(=O)N(C)[C@H]2CC[C@H](CC(=O)N[C@H](C)c4ccccc4)O[C@H]2CO3)no1,37.3%
